# In PubChem BioAssay (NCI):
# This is part of a sample that, as a whole, favours compounds with a hit. Of some 83,000 tested, about 20% had one in any assay.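 The test compound was applied at a single concentration to cells in 96-well plates for 48 hours, and percent growth was recorded.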 The source made the active and inactive calls. The calls were made as follows: active = growth percent below 10; inactive = the rest.
# Tests used:
# Assay in all cases: NCI-60 one-dose screen, 48 h (100 = growth as untreated, 0 = no growth, -100 = all killed)
# Conditions in all cases: 10 µM unless noted
# HCT-15 colon = tested on: HCT-15 colon
# HT29 colon = tested on: HT29 colon
# SNB-19 CNS = tested on: SNB-19 CNS
# U251 CNS = tested on: U251 CNS
# PC-3 prostate = tested on: PC-3 prostate
# SK-MEL-5 melanoma = tested on: SK-MEL-5 melanoma
# UACC-62 melanoma = tested on: UACC-62 melanoma
# LOX IMVI melanoma = tested on: LOX IMVI melanoma
# SNB-75 CNS = tested on: SNB-75 CNS
# SK-MEL-28 melanoma = tested on: SK-MEL-28 melanoma
SMILES,growth (HCT-15 colon),growth (HT29 colon),growth (SNB-19 CNS),growth (U251 CNS),growth (PC-3 prostate),growth (SK-MEL-5 melanoma),growth (UACC-62 melanoma),growth (LOX IMVI melanoma),growth (SNB-75 CNS),growth (SK-MEL-28 melanoma)
CCN(CC)CCCC(C)Nc1cnc(C(=O)Nc2cc(C)cc3cccnc23)cn1 (stereo not drawn),59.9% (inactive),37.3% (inactive),89.2% (inactive),78.4% (inactive),83.1% (inactive),83.1% (inactive),98.6% (inactive),87% (inactive),,
Cc1ccc2oc(=O)cc(-c3nc4ccc([N+](=O)[O-])cc4[nH]3)c2c1,59.4% (inactive),70.9% (inactive),61.4% (inactive),,48.9% (inactive),28.9% (inactive),39.5% (inactive),67.7% (inactive),70.1% (inactive),63.7% (inactive)
COc1ccc2[nH]cc(C(c3ccc(Cl)cc3)N3CCCC3)c2c1 (stereo not drawn),89.7% (inactive),102% (inactive),105% (inactive),,74.8% (inactive),88.5% (inactive),92.5% (inactive),90.7% (inactive),90% (inactive),111% (inactive)
COc1ccc(/C=C/C(=O)c2ccc(NC(=O)CSc3nnc(-c4ccc(OC)cc4)n3-c3ccccc3)cc2)cc1,96.4% (inactive),103% (inactive),94.1% (inactive),,106% (inactive),95.1% (inactive),89.4% (inactive),102% (inactive),91.7% (inactive),106% (inactive)
CCCCCCCCNC(C)C(O)c1ccc(SC(C)C)cc1 (stereo not drawn),14.8% (inactive),-45.4% (active),75.9% (inactive),42.5% (inactive),7.49% (active),68.4% (inactive),,,74.8% (inactive),74.3% (inactive)
